FMDV antiviral = High Throughput Screening for Foot and Mouth Disease Virus Antivirals; FMDV antiviral cell-based qHTS; Potency, µM (doses to about 57.9 µM), for inactives: top-dose activity change, negative = inhibition, actives largely listed as inhibitors; 410,000 compounds, 1.2% hits; AID 1159524, 2015; calls by dose curve; tested in HEK293T cells; note: read-out not given here; potency is the fitted concentration of half-maximal effect; nearly all actives have a fitted effect of over 45% in size
Vaccinia Venus = qHTS for Stage-Specific Inhibitors of Vaccinia Orthopoxvirus: Venus Reporter Primary qHTS | 330,000 compounds, 0.46% hits | Potency, µM (series often up to 36.5 µM), for inactives: at the top dose activity change, negative = inhibition, most hits filed as inhibitors | Vaccinia virus Venus reporter expression, fluorescence; calls by dose curve; tested in A549 cells; note: potency is the fitted concentration of half-maximal effect; nearly all actives have a fitted effect of over 30% in size
HCV inh = qHTS Assay for Inhibitors of Hepatitis C Virus (HCV); Huh7.5.1 HCVcc-Cre infection, luciferase reporter, 44 h; Potency, µM (top dose mostly 41.8 µM), for inactives: at the highest dose activity change, negative = inhibition, most hits filed as inhibitors; 340,000 compounds, 3.4% hits; AID 651820, 2012; active = well fitted inhibition curve with a large enough effect; inconclusive = small, poorly fitted or top-dose-only effect, or another doubt; inactive = no such curve, though single readings can be large or run the other way; note: potency is the fitted concentration of half-maximal effect
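1,000 cells/well; 4 h culture; + compound; + HCVcc-Cre (~0.5 moi); 44 h; luciferase substrate, RT 15 min; read 15 sec.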
Vaccinia mCherry = qHTS for Stage-Specific Inhibitors of Vaccinia Orthopoxvirus: mCherry Reporter Primary qHTS; Vaccinia virus mCherry reporter infection, fluorescence; Potency, µM (series often up to 36.5 µM), for inactives: at the top dose activity change, negative = inhibition, actives largely listed as inhibitors; 310,000 compounds, 0.63% hits; AID 720579, 2013; calls by dose curve; tested in A549 cells; note: potency is the fitted concentration of half-maximal effect; nearly all actives have a fitted effect of over 35% in size
HCMV inh = qHTS Assay for inhibitors of the human cytomegalovirus (HCMV); 410,000 compounds, 4.5% hits; HFF cells, HCMV-luciferase reporter, 72 h; active compounds read low; activity change, negative = inhibition, % at 57.5 µM; in the data active = activity change below about -60%; inconclusive = no clear call, values can overlap the other calls; inactive = above about -39%
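Compounds were evaluated in HFFs infected with an HCMV luciferase reporter virus (MOI 1 PFU/cell). Luciferase in lysates collected 72 h post infection served as the replication measure.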
The depositor's hits bear a star; i = inactive; ? = inconclusive; / = no result given; ! = not confirmed by another sample; [ ] = another dose, or the depositor's remark. This is a sample that favours compounds with a hit; in the whole collection about 7.3% have one here. % is set by controls: 0 for no effect and ±100 for the full control effect.

SMILES	FMDV antiviral	Vaccinia Venus	HCV inh	Vaccinia mCherry	HCMV inh
Cc1nc2ccc(NS(=O)(=O)c3ccc(F)c(C)c3)cc2[nH]1	-10%	/	7.1µM*	/	-60*
CC(C)(C)c1ccc(CSc2nc3c(c(=O)[nH]2)CCCC3)cc1	?	-12%	/	-7%	-19
CCOC(=O)c1cn(CC2CC2)c2cc(F)c(F)cc2c1=O	-9%	-15%	14µM*	-5%	-25
CC1=NN(C(C#N)c2ccccc2C)C(C)(C)C1 (centres undefined)	-7%	5%	28%	i	-65*
COc1ccc(NC(=O)C2CCN(S(=O)(=O)c3ccc4[nH]c(=O)ccc4c3)CC2)c(OC)c1	-10%	-4%	/	-8%	7
NS(=O)(=O)c1ccc(CCNCc2ccccc2OCc2ccc(F)cc2)cc1	?	-16%	?	-2%	-67*
Cc1cc(Cl)ccc1C(O)c1ncc(-c2ccc(F)cc2)[nH]1 (centres undefined)	-5%	-11%	/	-1%	/
N#CCCn1cc(/C=N/NC(N)=S)c(-c2ccc(Br)cc2)n1	-14%	?	?	-29%	-70*
COc1cccc(CSc2nnc(C(F)(F)F)n2Cc2ccc(F)cc2)c1	-8%	/	-8%	/	0
Cc1cccc2sc(NC(=O)c3ccc(Cl)s3)nc12	-9%	-6%	10µM*	i	90
NC(=O)c1ccc[n+](CC(=O)c2ccc(NC(=O)c3ccccc3)cc2)c1	14%	-3%	23%	-14%	0
CCCCn1c(CN2CCN(c3ccccc3)CC2)nc2c1c(=O)n(C)c(=O)n2C	0%	?	7.1µM*	?	/
CSC(SC)=C(C#N)C(=O)c1ccccc1	16µM*	0%[7.34 µM]	?	i[7.34 µM]	40
COC(=O)c1cc(CNC(=O)c2sccc2-c2ccccc2)ccc1OC	?	/	11µM*	/	40
C(=N\Nc1nc2ccccc2[nH]1)/c1c[nH]c2ccccc12	-24%	-19%	?	-4%	3
COc1cccc(N2CCN(C(=O)CN3CCSc4ccccc43)CC2)c1	?	5%	/	-9%	-9
Cc1onc(-c2ccccc2)c1C(=O)NC(=S)NNC(=O)c1ccc(O)cc1O	-14%	-21%	?	-9%	-95*
CCCCCCn1c2c(c(=N)c3c1CCC3)CCC2	?	/	10µM*	/	-104*
COc1cc(OC)nc(C(NC(=O)C2CCN(Cc3c[nH]c4ccccc34)CC2)c2ccc(Cl)cc2)n1 (centres undefined)	-19%	?	/	?	-18
Cc1cc(Nc2ccc3c(c2)OCCO3)c2cc(Cl)ccc2n1	40µM*	-16%	?	-27%	-93*
COc1ccccc1Nc1c2c(nc3ccc(NC(=O)c4cccc(OC)c4OC)cc13)CCCC2	?	-13%[7.34 µM]	/	-12%[7.34 µM]	-98*
Cc1ccc(S(=O)(=O)N2C(=O)CCC2C(=O)O/N=C(\N)c2cccc([N+](=O)[O-])c2)cc1 (centres undefined)	-11%	/	12%	/	15
COCCC(=O)Nc1ccc2c(c1)CN(C(=O)CCSC)CC2	-9%	-7%	6%	0%	-27
COC(=O)c1ccc(NC(=O)CN(C)S(=O)(=O)c2ccc3c(c2)CCCC(=O)N3)cc1	32µM*	-4%	/	-12%	2
CCCN(CCC)CCNC(=O)c1cn(C)c(=O)c2c1c1ccccc1n2C	?	-9%	7%	-21%	46
Cc1ccc(CN2c3ccccc3S(=O)(=O)c3ccccc32)cc1	-21%	5%	/	0%	16
CC(=O)c1cc(C(=O)Nc2cc(C)cc(C)c2)c2ccccn12	6%	-8%	/	-9%	?

Assay outcomes deposited in PubChem by National Center for Advancing Translational Sciences (NCATS).
